# In all, about 65,000 compounds went through this assay and about 370 (0.57%) were called active. What follows is part of a selection rich in actives, with near analogues and random picks from the rest. A number with no mark means an inactive call.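 The calls were made as follows: active = activation above the screen-wide mean activation plus 3 SD (cut at about 19% in these data); inactive = the rest.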
# Biological target: 5-hydroxytryptamine receptor 1A (Homo sapiens) (UniProt P08908)
# Assay: agonism at serotonin HTR1A receptor – cell-based, CHO, Ga15 NFAT-bla reporter, primary screen (AID 567);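 also: 0% = DMSO wells and 100% = 5-CT at EC100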
# Details: CHO 5-HT1a Ga15 NFAT-bla reporter, FRET ratio; at 10 µM; active compounds read high; 0% basal, 100% maximal reference agonist
# Sequence of 5-hydroxytryptamine receptor 1A (Homo sapiens) (P08908 whole entry, looked up): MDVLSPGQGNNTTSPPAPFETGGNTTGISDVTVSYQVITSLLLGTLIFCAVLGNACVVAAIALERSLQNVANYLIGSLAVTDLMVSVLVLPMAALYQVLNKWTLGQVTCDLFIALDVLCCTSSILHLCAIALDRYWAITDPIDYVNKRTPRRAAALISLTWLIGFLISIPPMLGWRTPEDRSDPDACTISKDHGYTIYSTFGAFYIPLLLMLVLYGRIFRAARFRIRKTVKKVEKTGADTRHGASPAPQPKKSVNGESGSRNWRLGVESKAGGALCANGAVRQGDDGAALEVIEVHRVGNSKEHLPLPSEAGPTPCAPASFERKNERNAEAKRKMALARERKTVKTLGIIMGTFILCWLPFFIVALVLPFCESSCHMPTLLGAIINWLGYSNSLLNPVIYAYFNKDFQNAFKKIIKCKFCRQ
row,SMILES,activation
1,O=C(CSC1=NCCS1)Nc1nc(-c2ccccc2)cs1,-0.71%
2,CN1C(=O)c2ccc(NC(=O)c3c(F)c(F)c(F)c(F)c3F)cc2C1=O,-1.19%
3,Cc1cnc(NC(=O)CSc2nnc(-c3ccc(Cl)cc3Cl)n2N)s1,-1.25%
4,CCOc1ccc(Cn2nnc(C(=O)Nc3ccc(OC)cc3OC)c2N)cc1,3.25%
5,CCOc1ccc(C2C(C(=O)NC)=C(C)Nc3nc4ccccc4n32)cc1OC (stereo not given),-2.74%
6,O=C(NC1CCCCC1)c1ccc2c(=O)n(CC3CCCO3)c(=O)[nH]c2c1 (stereo not given),-3.15%
7,CCC(C)NC(=O)C1CCC(=O)N1Cc1ccc(C)cc1 (stereo not given),-3.11%
8,CCC(=O)c1ccc(OCC(O)CN2CC(C)OC(C)C2)cc1 (stereo not given),-2.72%
9,O=C(Nc1ccccc1N1CCN(c2ccccc2)CC1)c1cccc(F)c1,3.42%
10,Cc1nc(N2CCCC2C(=O)O)c2oc3ccccc3c2n1 (stereo not given),0.22%
11,Cc1ccc(CNC(=O)C2CCCN(S(C)(=O)=O)C2)cc1 (stereo not given),0.44%
12,COC(=O)C1=CN(C)C=C(C(=O)OC)C1c1ccc(Cl)cc1Cl,13.7%
13,O=C(O)CCCC(=O)Nc1ccccc1-n1ccnc1,-6.2%
14,COc1ccc(C(C(O)C(=O)c2c[nH]c3ccccc23)N2CCN(c3ccccc3)CC2)cc1 (stereo not given),-3.45%
15,Cc1cccc(NC(=O)C2CCCN2S(=O)(=O)c2ccc(F)cc2)c1C (stereo not given),0.24%
16,CC1CCCC(C)N1CCCNC(=O)c1cc2c(=O)n(C)c3ccccc3c2n1C (stereo not given),-1.82%
17,Cn1c(=O)c(=O)n(C)c2cc(S(=O)(=O)NCCc3ccccc3)ccc21,-2.1%
18,Cc1nc2ccccc2cc1O,0.14%
19,CC1Cn2c(nnc2-c2cccs2)S1 (stereo not given),0.5%
20,O=C1c2ccncc2C(=O)N1C1CCCCC1,-3.22%

row,SMILES,activation
1,O=C(NC1CC2CCCC(C1)N2C(=O)N1CCCCC1)C1CCCCC1 (stereo not given),2.68%
2,COc1ccc(NC(=O)CN(C)S(=O)(=O)c2ccccc2)cc1OC,-0.21%
3,COc1ccc(C)cc1NC(=O)c1[nH]c(C)c(C(C)=O)c1C,43.5% (active)
4,O=C(Cn1cnc2c(nnn2Cc2ccc(F)cc2)c1=O)NCc1ccc2c(c1)OCO2,-1.47%
5,O=S(=O)(N1CCOCC1)N1CCN(c2ccccc2F)CC1,-0.75%
6,CCN1CCN(Cc2nc3c(c(=O)n(C)c(=O)n3C)n2CC(=O)c2ccccc2)CC1,-1.47%
7,Cn1c(C(=O)NCCCN2CCN(c3cccc(Cl)c3)CC2)cc2c(=O)n(C)c3ccccc3c21,36.5% (active)
8,CC1CCCN(c2ccc(C(=O)NCCc3ccccc3)cn2)C1 (stereo not given),-0.9%
9,Cc1noc(COc2ccccc2OCC(O)CNC(C)(C)C)n1 (stereo not given),2.09%
10,COc1ccc(C(=O)Nc2ccc(S(=O)(=O)Nc3onc(C)c3C)cc2)cc1OC,-4.48%
11,COc1ccc(F)cc1S(=O)(=O)Nc1ccc2c(c1)OCO2,-5.74%
12,Cc1ccc(C(c2sc3nc(C)nn3c2O)N2CCN(c3ccccc3)CC2)cc1 (stereo not given),1%
13,O=c1c(-c2ccc3c(c2)OCCO3)c(C(F)(F)F)oc2cc(O)cc(O)c12,2.15%
14,O=C(CCn1c(=S)[nH]c2ccccc2c1=O)NCCCN1CCCC1=O,-0.9%
15,Cn1nc(-c2ccc(Cl)cc2)c2cc(C(=O)NCc3ccco3)sc21,-2.11%
16,CCOc1ccc2nc(SC(CC)C(=O)Nc3cc(C)on3)sc2c1 (stereo not given),0.42%
17,O=C(O)C1CCCN(S(=O)(=O)c2cccc3cccnc23)C1 (stereo not given),-4.76%
18,O=C1CCC(Cc2ccccc2)N1 (stereo not given),-0.21%
19,O=C(NC1CCCCC1)n1c(=O)oc2cc(S(=O)(=O)N3CCCCC3)ccc21,1.83%
20,CCCNS(=O)(=O)c1ccc(CCC(=O)NCc2cccnc2)cc1,0.51%

row,SMILES,activation
1,C=CCn1c(N)c(C(=O)OCC(C)C)c2nc3ccccc3nc21,0.61%
2,Cc1cc(C(=O)COC(=O)CCCN2C(=O)c3ccccc3C2=O)c(C)n1C,-2.69%
3,N#CNC1=NCN(CCc2ccccc2)CN1,-0.74%
4,O=C(C(c1ccccc1)c1ccccc1)N1CCN(CC(O)COc2ccccc2)CC1 (stereo not given),-2.69%
5,c1ccc2cc(OCCN3CCCC3)ccc2c1,-1%
6,COc1ccc(S(=O)(=O)N2CCC(C(=O)N3CCOCC3)CC2)cc1OC,-2.94%
7,N#Cc1cccc(CSc2nnc(CCCO)n2-c2ccccc2)c1,77% (active)
8,CC(C)(C)n1nc2c(c1NC(=O)c1ccc(S(=O)(=O)N3CCCC3)cc1)CS(=O)C2 (stereo not given),-0.05%
9,Cc1ccc(NC(=O)Cn2nc(C)c3ccccc3c2=O)c(C)c1,-0.44%
10,O=c1ccc2cc(S(=O)(=O)N3CCN(c4ccccc4)CC3)ccc2o1,-2.8%
11,CC(C)(C)n1c(=O)[nH]c2c(c1=O)CCC2,-0.19%
12,c1cc(-c2nn[nH]n2)ccc1CN1CCCCC1,-2.19%
13,COc1ccccc1N1CC(O)=C(c2nc3ccccc3s2)C1=N,-3.98%
14,Cc1[nH]c2ccc(S(N)(=O)=O)cc2c1C,-0.45%
15,CCOC(=O)N1CCC(NC(=O)C(C)n2c3ccccc3c3cnn(C)c(=O)c32)CC1 (stereo not given),-1.53%
16,CCOC(=O)CN(C(=O)CN1CCOCC1)c1ccc(Br)cc1,-0.22%
17,O=C(CSc1nnc(-c2ccco2)o1)NCC(=O)c1ccccc1,0.23%
18,COC(=O)c1ccc2c(=O)n(CC3CCCO3)c(=S)[nH]c2c1 (stereo not given),66.3% (active)
19,O=C(c1ccc2c(c1)OCCO2)C1CCN(S(=O)(=O)c2cccc(F)c2)CC1,-3.42%
20,CNC(=O)CSc1nnc(CCc2ccccc2)n1-c1ccccc1,0.04%

# From PubChem BioAssay AID567 (The Scripps Research Institute Molecular Screening Center, 2006)
